In PubChem BioAssay:
The other results are listed elsewhere or left out. Active and inactive are the calls of the source.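 The calls were made as follows, unless noted: active = reconfirmed compounds whose average cytotoxicity reaches 50% or more; inactive = the rest.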

How the values were obtained:
[1] = cytotoxicity in PPC-1 cells, confirmation, cytotoxicity control for TRAIL apoptosis potentiator project, cell-based, ATP content luminescence (AID 1447); conditions: PPC-1 viability, ATPlite luminescence, overnight; at 5 µM; stronger effect = higher value;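 also: 0% = DMSO-treated cells and 100% = wells holding medium but no cells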
[2] = PMA/ionomycin-induced NF-kB reporter inhibitors, Jurkat retest, confirmation, T-cell NF-kB inhibitor project, cell-based, luminescence, single concentration (AID 435020;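 active = inhibition reaching about 45% at 4 µM in either replicate, limit read from the data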;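 also: plate controls were PMA/ionomycin stimulated DMSO wells for no effect and unstimulated DMSO wells for full effect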); conditions: Jurkat NF-kB luciferase, 16 h, at 4 µM, stronger effect = higher value
[3] = biological target: Tumor necrosis factor receptor superfamily member 10B (Homo sapiens) (UniProt O14763); assay: caspase-8 TRAIL sensitization, hit retest, confirmation, cell-based, NB7+caspase-8, with/without TRAIL, luminescence panel (AID 651596; in the data active = activity above about 50%); conditions: NB7 neuroblastoma + caspase-8, TRAIL sensitization, luminescence viability, with TRAIL, mean of runs, at 10 µM, stronger effect = higher value
Sequence of Tumor necrosis factor receptor superfamily member 10B (Homo sapiens) (O14763 whole entry, looked up): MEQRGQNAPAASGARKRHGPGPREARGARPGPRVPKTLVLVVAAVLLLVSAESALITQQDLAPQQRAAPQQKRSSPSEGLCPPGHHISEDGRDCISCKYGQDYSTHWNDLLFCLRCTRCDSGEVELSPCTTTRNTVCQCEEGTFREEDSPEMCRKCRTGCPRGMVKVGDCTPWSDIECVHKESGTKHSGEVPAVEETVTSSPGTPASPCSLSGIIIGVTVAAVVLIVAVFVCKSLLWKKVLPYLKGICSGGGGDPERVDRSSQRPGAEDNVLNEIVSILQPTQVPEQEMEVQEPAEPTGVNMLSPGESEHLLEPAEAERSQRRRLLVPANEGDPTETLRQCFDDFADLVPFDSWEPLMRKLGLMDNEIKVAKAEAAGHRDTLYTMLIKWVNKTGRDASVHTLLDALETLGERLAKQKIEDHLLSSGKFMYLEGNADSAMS

[4] = as above; conditions: NB7 neuroblastoma + caspase-8, without TRAIL, luminescence viability, without TRAIL, mean of runs, at 10 µM

OCCNc1nc2ccccc2n1-c1ncnc2sc3c(c12)CCC3
cytotoxicity [1]: -17.2% (inactive)

O=C(CSc1nnc(-c2ccc([N+](=O)[O-])cc2)o1)Nc1ccccn1
cytotoxicity [1]: 57% (active)

COC(=O)c1nc(NC(=O)c2ccc(Cl)cc2)n[nH]1
cytotoxicity [1]: 12.1% (inactive)

Cc1cc2c(=O)n(C)c(SCC(=O)c3cc4ccccc4o3)nc2s1
cytotoxicity [1]: -5.6% (inactive)

Cc1ccc(NC(=O)CS(=O)CC(=O)N(c2ccccc2)C(C)C(=O)NC2CCCC2)cc1 (centres undefined)
cytotoxicity [1]: 14.8% (inactive)

CCCCCCCCn1c2c(c(=N)c3c1CCC3)CCCC2
cytotoxicity [1]: 42.7% (inactive) | inhibition [2]: 75.5% (active)

CS(=O)(=O)N1CCN(C(=O)c2cc3ccccc3oc2=O)CC1
cytotoxicity [1]: 9.4% (inactive)

Cc1cc(C)nc(Nc2n[nH]c(-c3ccccc3N)n2)n1
cytotoxicity [1]: 37.6% (inactive)

CCOc1ccc(NC(=O)NNC(=O)c2ccc(Cl)cc2Cl)cc1
cytotoxicity [1]: -11.6% (inactive)

O=C(Nc1ccn(Cc2ccccc2)n1)c1cccc(F)c1
cytotoxicity [1]: 39.6% (inactive)

O=C(O)c1ccc(N/N=C/c2cn(-c3ccccc3)nc2-c2cccs2)cc1
cytotoxicity [1]: 85.2% (active) | inhibition [2]: -14.3% (inactive) | activity [3]: 77.9% | activity [4]: 73.7%

CNC(=O)CSc1nnc(CCc2ccccc2)n1-c1ccccc1
cytotoxicity [1]: 0.9% (inactive)

COc1ccc(-c2cc(C(=O)n3cnc4ccccc43)c3ccccc3n2)cc1
cytotoxicity [1]: 33.1% (inactive)

Cn1c(=O)n(C)c2cc(S(=O)(=O)N3CCCc4ccccc43)ccc21
cytotoxicity [1]: 14.1% (inactive)

COc1ccc(C2C(C#N)=C(/N=C/N3CCOCC3)OC3=C2C(=O)CC(C)(C)C3)cc1OC (centres undefined)
cytotoxicity [1]: 2.1% (inactive)
